Experimental data taken from PubChem BioAssay (Tox21).
Values joined by “and” are separate entries in the source; they are usually repeats but may differ in a detail not shown here. Equal values may be shown once. Records with an inconclusive call do not appear. A call without a number means that no potency is given here. More than one record can exist for a structure, and the calls need not agree. Active and inactive are the calls of the source. Unless noted, the call rests on the fitted dose curve; in most records, active means well fitted curve in the direction sought with a large enough effect in the repeat runs; inconclusive means weak or mixed curves; inactive means no such curve, though single readings can be large; an effect the other way counts as inactive or inconclusive.

Experiments:
[1] = qHTS assay to identify small molecule agonists of the constitutive androstane receptor (CAR) signaling pathway - cell viability counter screen (AID 1224836); further: nearly all actives have a fitted effect of over 45% in size; further: potency means the concentration at half of the fitted maximal effect
In short: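 Double-stable HepG2 hepatoma cells (hCAR plus CYP2B6-2.2kb) are treated for 23 h at 37 C with test compounds in 15-point concentration series. PK11195 at 0.75 uM final is co-added. Cell viability is quantified by CellTiter-Fluor.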

[2] = qHTS assay to identify small molecule antagonists of the constitutive androstane receptor (CAR) signaling pathway - cell viability counter screen (AID 1224837); further: nearly all actives have a fitted effect of over 45% in size; further: potency means the concentration at half of the fitted maximal effect
In short: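 Fluorescence from CellTiter-Fluor served as the viability signal. Human hepatoma HepG2 cells stably bearing hCAR and CYP2B6-2.2kb received compound plus CITCO (50 nM final) for 23 hr.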

[3] = target: Nuclear receptor subfamily 1 group I member 3 (Homo sapiens) (UniProt Q14994); experiment: qHTS assay to identify small molecule antagonists of the constitutive androstane receptor (CAR) signaling pathway (AID 1224838);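 further: HepG2 cells stably expressing hCAR with CYP2B6 luciferase reporter stimulated by CITCO; nearly all actives have a fitted effect of over 40% in size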; further: potency means the concentration at half of the fitted maximal effect
In short: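 Quantitative HTS in double-stable HepG2-CYP2B6-hCAR cells. After 4 h plating, cells get compound (15 concentrations) and CITCO at 50 nM final, incubate 24 h at 37 C, then ONE-Glo luminescence is read.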

[4] = target: Nuclear receptor subfamily 1 group I member 3 (Homo sapiens) (UniProt Q14994); experiment: qHTS assay to identify small molecule agonists of the constitutive androstane receptor (CAR) signaling pathway (AID 1224839); further: nearly all actives have a fitted effect of over 15% in size; further: potency means the concentration at half of the fitted maximal effect;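 on activation: HepG2 cells stably carrying human CAR and a CYP2B6 luciferase reporter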
In short: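 Readout: firefly luciferase luminescence via ONE-Glo. System: HepG2 double-stable for hCAR and CYP2B6-2.2kb. Conditions: 15-point compound titration, PK11195 at 0.75 uM final, 24 h incubation.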

[5] = qHTS assay to identify small molecule antagonists of the estrogen related receptor signaling pathway with the pleiotropic PPARgamma coactivator (PGC) from Tox21 10K library (AID 1224841; call rule not given here; further: actives are mostly falling curves and most rising ones were filed inactive; nearly all actives have a fitted effect of over 50% in size; further: potency means the concentration at half of the fitted maximal effect)
In short: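 Compound exposure ran 18 hours at 37 C in PGC/ERR cells (2,000/well) that had first rested 6 hours in a 37 C/5% CO2 incubator. Luciferase activity was then detected with One-Glo after a 30-minute room-temperature step.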

[6] = target: Thyrotropin receptor (Homo sapiens) (UniProt P16473); experiment: qHTS assay to identify small molecule agonists of the thyroid stimulating hormone receptor (TSHR) signaling pathway (AID 1224843; calls by dose curve; further: nearly all actives have a fitted effect of over 45% in size)
In short: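 HEK293 cells stably bearing the thyrotropin receptor were plated at 800 cells/well and challenged with compound (30 min, RT). Accumulated cAMP was quantified via cAMP-d2 competing for cryptate-tagged antibody.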

[7] = qHTS assay to identify small molecule agonists of the hypoxia (HIF-1) signaling pathway - cell viability counter screen (AID 1224844; calls by dose curve; further: nearly all actives have a fitted effect of over 50% in size; further: potency means the concentration at half of the fitted maximal effect)
In short: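 Luminescent ATP content (CellTiter-Glo, 30 min, room temperature) served as the viability measure in HRE-bla ME-180 cells exposed to compounds for 17 hrs in low-serum medium (0.5% dialyzed FBS).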

[8] = qHTS assay to identify small molecule agonists of the hypoxia (HIF-1) signaling pathway (AID 1224846; active means well fitted activation curve with a large enough effect in the signal ratio in the repeat runs, not every such curve was filed as active; the % refers to the signal ratio)
In short: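 Measured by blue/green FRET after loading CCF4-AM: beta-lactamase expressed from a hypoxia response element in ME-180 cells. Test agents were delivered in DMSO and left 17 hrs; cells had been plated 5 hrs earlier in low-serum (0.5% dialyzed FBS) medium.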

[9] = qHTS assay to identify small molecule antagonists of the estrogen related receptor (ERR) signaling pathway from Tox21 library (AID 1224848); further: nearly all actives have a fitted effect of over 50% in size; further: potency means the concentration at half of the fitted maximal effect
In short: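 Reading was by luminescence 30 min after ONE-Glo addition. Before that, ERR cells at 2,000 per well had rested 6 h at 37 C/5% CO2 and then received pin-tooled compounds in DMSO for 18 h at 37 C.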

[10] = qHTS assay to identify small molecule agonists of the estrogen related receptor (ERR) signaling pathway from Tox21 library (AID 1224849; calls by dose curve; further: nearly all actives have a fitted effect of over 15% in size); details: ERR reporter cell line, ONE-Glo luciferase, 18 h; at 92.4 µM (top of the series) unless noted
In short: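 We plated ERR reporter cells, waited 6 h, added compounds in DMSO by pin tool and incubated them 18 h at 37 C. ONE-Glo was then added and luminescence read after 30 min.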

[11] = qHTS RealTime-Glo MT Cell Viability Assay in HepG2 cells - 24 hour (AID 1224867); further: nearly all actives have a fitted effect of over 50% in size; further: potency means the concentration at half of the fitted maximal effect
In short: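 HepG2 suspension premixed with RealTime-Glo reagents is plated at 600 cells per well and left 5 h at 37 C/5% CO2. Compounds in DMSO then go in, and bioluminescence reflecting viable cell number is recorded over 40 h.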

[12] = A CellTox Green Cytotoxicity Assay to monitor cytotoxicity in HEK293 cells - 0 hour (AID 1224869); further: nearly all actives have a fitted effect of over 50% in size; further: potency means the concentration at half of the fitted maximal effect
In short: (§1)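 Each value comes from one timepoint of a single continuous run in which HEK293 cells with CellTox Green were exposed to compound for up to 40 h at 37 C, dye fluorescence rising with cell death.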

[13] = qHTS RealTime-Glo MT Cell Viability Assay in HepG2 cells - 40 hour (AID 1224870); further: nearly all actives have a fitted effect of over 50% in size; further: potency means the concentration at half of the fitted maximal effect
In short: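 Real-time viability: cells seeded at 600 per well together with NanoLuc and cell-permeant prosubstrate, compounds added after 5 h incubation. Luminescence tracked at 0, 8, 16, 24, 32 and 40 h of exposure.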

[14] = target: Luciferin 4-monooxygenase (Photinus pyralis) (UniProt P08659); experiment: qHTS assay to identify small molecule inhibitors of firefly luciferase (AID 1224835); further: nearly all actives have a fitted effect of over 25% in size
In short: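 Inhibition of purified Photinus luciferase is measured by luminescence. Substrate levels (D-luciferin, ATP) sit at their KM values. Each compound is tested in a concentration series.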

[15] = qHTS RealTime-Glo MT Cell Viability Assay in HEK293 cells - 32 hour (AID 1224868); further: nearly all actives have a fitted effect of over 50% in size; further: potency means the concentration at half of the fitted maximal effect
In short: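 Reads taken at 0, 8, 16, 24, 32 and 40 h from the same wells. HEK293 cells (600/well) carried RealTime-Glo reagents from seeding, with compound added after a 5 h settle at 37 C.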

[16] = A CellTox Green Cytotoxicity Assay to monitor cytotoxicity in HEK293 cells - 40 hour (AID 1224871); further: nearly all actives have a fitted effect of over 45% in size; further: potency means the concentration at half of the fitted maximal effect
In short: as §1

[17] = qHTS assay to identify small molecule antagonists of the estrogen related receptor signaling pathway with the pleiotropic PPARgamma coactivator (PGC) from Tox21 10K library - cell viability counter screen (AID 1224840; active means well fitted cell-killing curve with a large enough effect in the repeat runs, not every such curve was filed as active; further: nearly all actives have a fitted effect of over 40% in size)
In short: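 Compounds in DMSO, alongside positive and negative controls, were pinned onto PGC/ERR cells (2,000 per well). Exposure lasted 17.5 hours at 37 C, followed by a 30-minute CellTiter-Fluor incubation and fluorescence reading.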

[18] = qHTS assay to identify small molecule agonists of H2AX (AID 1224845; active means well fitted activation curve with a large enough effect in the signal ratio in the repeat runs, not every such curve was filed as active; the % refers to the signal ratio)
In short: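 Phospho-H2AX Ser139 measured by HTRF (ex 320 nm; em 665 and 620 nm) after 24 hr antibody incubation. Compounds, 15 concentrations, 0.76% DMSO, were applied to CHO-K1 cells for 3hr at 37C before lysis.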

[19] = qHTS assay to identify small molecule agonists of H2AX - cell viability counter screen (AID 1224847; calls by dose curve; further: nearly all actives have a fitted effect of over 30% in size; further: potency means the concentration at half of the fitted maximal effect)
In short: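 For this counter screen, overnight-attached CHO-K1 cells received test compounds (15 concentrations, 0.76% DMSO final); 3 hr later at 37C, CellTiter-Glo reagent was added and luminescence recorded after 30 min at room temperature.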

[20] = qHTS assay to identify small molecule agonists of the estrogen related receptor signaling pathway with the pleiotropic PPARgamma coactivator (PGC) from Tox21 10K library (AID 1224842); further: nearly all actives have a fitted effect of over 15% in size
In short: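 Luminescence from One-Glo (30 min, room temperature) measured after PGC/ERR cells had 18 h at 37 C with pinned compound (23 nL in DMSO). Cells had been seeded at 2,000 per well and pre-incubated 6 h.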

Sequence of Luciferin 4-monooxygenase (Photinus pyralis) (P08659 whole entry, looked up): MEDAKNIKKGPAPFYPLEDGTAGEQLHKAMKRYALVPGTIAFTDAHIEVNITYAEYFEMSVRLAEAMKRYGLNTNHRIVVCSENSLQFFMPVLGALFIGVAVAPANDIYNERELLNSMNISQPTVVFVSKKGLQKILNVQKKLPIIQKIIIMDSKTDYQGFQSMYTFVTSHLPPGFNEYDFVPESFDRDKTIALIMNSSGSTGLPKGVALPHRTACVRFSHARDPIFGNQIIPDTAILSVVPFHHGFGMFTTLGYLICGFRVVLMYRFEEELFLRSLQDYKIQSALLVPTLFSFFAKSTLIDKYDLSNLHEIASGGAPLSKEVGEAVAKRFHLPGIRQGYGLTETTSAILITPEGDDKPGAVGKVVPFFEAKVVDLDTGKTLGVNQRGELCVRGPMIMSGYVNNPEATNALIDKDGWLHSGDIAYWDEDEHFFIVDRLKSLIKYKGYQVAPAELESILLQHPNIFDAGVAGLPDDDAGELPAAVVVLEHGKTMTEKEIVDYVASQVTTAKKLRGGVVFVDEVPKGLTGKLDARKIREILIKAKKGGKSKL
Sequence of Thyrotropin receptor (Homo sapiens) (P16473 whole entry, looked up): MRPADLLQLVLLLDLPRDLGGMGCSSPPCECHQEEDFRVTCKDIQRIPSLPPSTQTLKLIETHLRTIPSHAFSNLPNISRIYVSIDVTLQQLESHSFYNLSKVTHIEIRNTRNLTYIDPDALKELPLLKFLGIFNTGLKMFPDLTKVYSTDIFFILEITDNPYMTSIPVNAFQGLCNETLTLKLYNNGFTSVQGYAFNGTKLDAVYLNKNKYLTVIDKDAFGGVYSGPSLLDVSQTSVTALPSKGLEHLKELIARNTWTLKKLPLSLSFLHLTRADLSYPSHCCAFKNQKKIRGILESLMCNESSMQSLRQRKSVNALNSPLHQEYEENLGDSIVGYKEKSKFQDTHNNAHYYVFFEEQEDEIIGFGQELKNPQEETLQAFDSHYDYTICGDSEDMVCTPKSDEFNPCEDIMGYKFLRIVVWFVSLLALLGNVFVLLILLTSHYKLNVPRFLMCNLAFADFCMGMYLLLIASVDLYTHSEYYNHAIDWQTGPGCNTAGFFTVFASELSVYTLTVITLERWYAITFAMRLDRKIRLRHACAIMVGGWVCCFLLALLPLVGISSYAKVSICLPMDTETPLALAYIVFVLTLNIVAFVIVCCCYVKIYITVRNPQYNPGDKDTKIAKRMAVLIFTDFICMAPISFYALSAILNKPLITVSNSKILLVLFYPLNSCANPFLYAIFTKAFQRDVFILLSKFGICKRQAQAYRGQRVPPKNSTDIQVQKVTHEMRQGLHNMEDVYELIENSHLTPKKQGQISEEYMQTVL
Sequence of Nuclear receptor subfamily 1 group I member 3 (Homo sapiens) (Q14994 whole entry, looked up): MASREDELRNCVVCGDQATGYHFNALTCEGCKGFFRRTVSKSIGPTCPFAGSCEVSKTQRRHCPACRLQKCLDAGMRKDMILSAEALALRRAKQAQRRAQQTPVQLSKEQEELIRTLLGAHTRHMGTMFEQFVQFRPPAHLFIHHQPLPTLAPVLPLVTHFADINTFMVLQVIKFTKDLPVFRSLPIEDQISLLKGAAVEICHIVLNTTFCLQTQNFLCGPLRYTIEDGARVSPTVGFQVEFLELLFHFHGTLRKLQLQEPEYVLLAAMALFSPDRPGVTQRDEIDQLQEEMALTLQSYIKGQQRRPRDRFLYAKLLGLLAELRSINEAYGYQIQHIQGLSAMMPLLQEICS

Structure (SMILES) | Potency [1] | Potency [2] | Potency [3] | Potency [4] | Potency [5] | Potency [6] | Potency [7] | outcome [8] | Potency [9] | activity change, positive = activation [10] | Potency [11] | Potency [12] | Potency [13] | Potency [14] | Potency [15] | Potency [16] | Potency [17] | Potency [18] | Potency [19] | Potency [20]
C=CC(=O)OCCC#N | inactive | inactive | inactive | inactive | inactive | inactive | inactive | inactive | inactive | 47% (active) | inactive | inactive | inactive |  |  |  |  |  |  | 
Nc1ccc2cc3ccc(N)cc3nc2c1 |  |  |  |  |  |  | 24.5 µM (active) and inactive |  |  |  |  | 38.9 µM (active) and 21.3 µM (active) | 9.52 µM (active) | inactive | 871 nM (active) and 2.13 µM (active) | 43.6 µM (active) and 21.3 µM (active) |  |  |  | 
CC(C)c1ccccc1N | inactive | inactive | inactive | inactive | inactive | inactive | inactive | inactive | inactive | 3.39% (inactive) | inactive | inactive | inactive |  | inactive | inactive | inactive | inactive | inactive | 
CCCCCCCC/C=C\CCCCCCCC(=O)N(C)CC(=O)O | inactive | inactive | inactive | inactive | inactive |  | 49 µM (active) |  |  | -30% (inactive) | inactive | inactive | inactive |  |  | 34.7 µM (active) |  |  | 101 µM (active) | 
O=C(Oc1ccccc1)c1cccc(C(=O)Oc2ccccc2)c1 | inactive | inactive | inactive | 1.44 µM (active) |  |  | inactive |  |  |  | inactive | inactive | inactive |  |  | inactive | inactive |  |  | 
CCCC(C)CCC(C)=O (stereo not drawn) | inactive | inactive |  | inactive |  | inactive | inactive | inactive |  |  | inactive | inactive | inactive |  | inactive | inactive |  | inactive | inactive | 
CNCC[C@H](Oc1cccc2ccccc12)c1cccs1 | 21.1 µM (active) | 26.6 µM (active) | 29.8 µM (active) | inactive | 33.5 µM (active) | inactive |  | inactive |  | -62.1% [at 42.5 µM] (inactive) | 23.9 µM (active) | inactive | 23.9 µM (active) |  | 23.9 µM (active) |  |  | inactive |  | inactive
CCc1ccc(C)nc1 | inactive | inactive | inactive | inactive |  | inactive | inactive | inactive |  |  |  | inactive | inactive |  | inactive | inactive | inactive | inactive | inactive | 
Cc1ccc(N)cc1O | inactive | inactive | inactive | 27.3 µM (active) |  |  | inactive | inactive |  |  | inactive | inactive | inactive |  |  | inactive |  |  | 101 µM (active) | 
O=Nc1ccc(NO)cc1 | inactive | inactive | inactive | inactive | inactive |  | inactive |  | inactive |  | inactive | inactive | inactive |  |  | inactive | inactive |  | inactive | inactive
CNC(=O)c1cc(Oc2ccc(NC(=O)Nc3ccc(Cl)c(C(F)(F)F)c3)cc2)ccn1 |  |  |  |  |  | inactive | inactive |  | 8.41 µM (active) | -59.1% [at 42.5 µM] (inactive) |  | inactive |  | inactive | 3.01 µM (active) | inactive |  |  |  | 
CCOC(=O)COc1ccc(C)cc1 | inactive | inactive | inactive | inactive |  | inactive | inactive | inactive |  |  | inactive | inactive |  |  | inactive | inactive | inactive | inactive |  | 
CN1[C@@H]2CC[C@H]1CC(OC(=O)C(CO)c1ccccc1)C2 (stereo partly drawn) | inactive | inactive | inactive |  |  |  | inactive |  |  |  | inactive | inactive | inactive |  | inactive | inactive | inactive | inactive | inactive | 
NCCCC(O)(P(=O)(O)O)P(=O)(O)O | inactive | inactive | inactive | inactive |  | inactive | inactive | inactive |  |  | inactive | inactive | inactive |  | inactive | inactive | inactive | inactive | inactive | 
